G9a block = blocks human histone lysine methyltransferase G9a; G9a H3K9 monomethylation, AlphaScreen, 2 h; Potency, µM (top dose mostly 102 µM), for inactives: at the top dose activity, negative = inhibition, usual class: inhibitors; 350,000 tested, 8.8% active; AID 504332; further: on the % scale 0 is the no-effect control and ±100 the full control effect; nearly all actives have a fitted effect of over 75% in size
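Readings reflect AlphaScreen signal from monomethyl-H3K9 antibody detection. HMT at 20 nM; substrate b-H3K9 500 nM; cofactor SAM 20 uM; 2 h RT reaction; compounds tested as titrations in qHTS with 15 min preincubation.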
GLS inh = glutaminase GLS (human) inhibition; O94925; GLS enzymatic activity, qHTS titration; Potency, µM (highest dose often 45.5 µM), inactives show top-dose activity change, negative = inhibition, actives largely listed as inhibitors; 410,000 tested, 0.21% active; further: on the % scale 0 is the no-effect control and ±100 the full control effect
Target sequence (O94925 whole entry, looked up): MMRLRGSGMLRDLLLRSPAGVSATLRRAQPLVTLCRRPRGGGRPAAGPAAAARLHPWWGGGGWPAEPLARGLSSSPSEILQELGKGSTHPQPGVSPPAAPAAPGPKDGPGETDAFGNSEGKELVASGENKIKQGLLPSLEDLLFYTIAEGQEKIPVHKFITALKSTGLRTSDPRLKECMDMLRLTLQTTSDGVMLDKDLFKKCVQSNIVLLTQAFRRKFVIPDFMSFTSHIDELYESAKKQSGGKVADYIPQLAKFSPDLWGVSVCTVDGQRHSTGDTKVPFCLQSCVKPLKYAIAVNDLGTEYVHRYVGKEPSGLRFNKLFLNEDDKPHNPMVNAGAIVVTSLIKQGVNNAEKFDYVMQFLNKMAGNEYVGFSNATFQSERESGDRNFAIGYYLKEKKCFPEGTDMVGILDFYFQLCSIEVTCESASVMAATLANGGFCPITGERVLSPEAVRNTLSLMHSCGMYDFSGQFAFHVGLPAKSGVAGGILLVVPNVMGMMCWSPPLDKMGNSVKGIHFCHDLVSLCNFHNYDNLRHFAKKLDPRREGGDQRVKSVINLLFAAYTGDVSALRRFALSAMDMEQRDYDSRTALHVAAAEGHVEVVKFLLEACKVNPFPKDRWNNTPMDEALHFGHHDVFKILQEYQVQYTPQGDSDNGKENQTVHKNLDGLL
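Compounds were pin-transferred onto hKGA, after which L-glutamine (1 mM solution) and a detection mix of glutamate oxidase, HRP and Amplex Red were added. Initial and 30 min RT fluorescence reads were collected.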
BAZ2B inh = inhibitors of human BAZ2B bromodomain; Q9UIF8; AlphaScreen BAZ2B-H3K14Ac peptide displacement; Potency, µM (titrated, usually from 114 µM), for inactives: at the top dose activity change, negative = inhibition, actives largely listed as inhibitors; 360,000 tested, 4.4% active; AID 504333; further: on the % scale 0 is the no-effect control and ±100 the full control effect; nearly all actives have a fitted effect of over 60% in size
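AlphaScreen displacement of biotin-H3(5-23)K14Ac peptide (50 nM final) from BAZ2B (50 nM final) in PBS pH 7.4, 0.01% Tween-20; complex preformed 30 min RT, then compounds (top 110 uM) 30 min RT, beads 20 min dark.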
JMJD2A Tudor inh = inhibitors of human JMJD2A Tudor domain; Potency, µM (titrated, usually from 114 µM), for the others: top-dose activity change, negative = inhibition, most hits filed as inhibitors; AID 504339; O75164; AlphaScreen JMJD2A-Tudor / H3K4me3 peptide binding; 390,000 tested, 4.4% active; further: on the % scale 0 is the no-effect control and ±100 the full control effect; nearly all actives have a fitted effect of over 50% in size
HP1b chromo inh = blocks HP1-beta chromodomain binding to methylated histone tails | P83916 | AlphaScreen HP1-beta / biotin-H3K9me3 peptide binding | Potency, µM (top dose mostly 114 µM), inactives show at the highest dose activity change, negative = inhibition, usual class: inhibitors | 390,000 tested, 0.56% active | AID 540317; further: nearly all actives have a fitted effect of over 70% in size
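AlphaScreen: HP1-beta (50 nM) preformed 30 min with biotin-H3(1-18)K9me3 peptide (50 nM) in PBS pH 7.4, 0.01% Tween-20. Compound added for 30 min at RT, then streptavidin donor/nickel chelate acceptor beads (10 ug/mL) for 30 min.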
Starred values were filed as active, the others as inactive; ? = inconclusive; / = no result given; ! = not confirmed by another sample; [ ] = another dose, or the depositor's remark. Shown are actives, neighbours in structure and some others; about 10% of the full set was active somewhere. The call rests on the fitted dose curve; in most records, active means well fitted curve in the direction sought with a large enough effect; inconclusive means small, poorly fitted or top-dose-only effect, or another doubt; inactive means no such curve, though single readings can be large; an effect the other way counts as inactive or inconclusive. Potency means the concentration at half of the fitted maximal effect.

SMILES | G9a block | GLS inh | BAZ2B inh | JMJD2A Tudor inh | HP1b chromo inh
Cc1cc(C)c(OCCN(C)Cc2ccccc2)c(Br)c1 | 20%[59 µM] | -19% | 6% | 0% | 54%
COc1ccc(-c2csc(NC(=O)CS(=O)(=O)c3ccccc3)n2)cc1 | 45µM* | 0% | -10% | -27% | 4%
CCNC(=O)C1(C)CCN(C(=O)c2c(F)ccc(C)c2F)C1 (stereo unspecified) | / | 2% | / | / | /
O=C(CSc1ccc(-c2ccco2)nn1)NCc1ccc(Cl)cc1 | ? | 7% | -3% | -16% | 25%
CCOc1ccc(S(=O)(=O)N2CCN(C(=O)c3cc(-c4ccccc4)nn3-c3ccccc3)CC2)cc1 | 40µM* | 1% | -6% | -25% | 11%
CCN1CCN(C2=CC3=CC(=C(C#N)C#N)CCC3CC2)CC1 (stereo unspecified) | 45µM* | 20% | -25% | 9% | 50%
CC1=C(C#N)C(=O)N(C2CCS(=O)(=O)C2)C(=O)/C1=C\c1ccco1 (stereo unspecified) | 5µM* | / | 7.1µM* | / | /
CC(C)CC(C(=O)O)N(Cc1ccccc1)Cc1ccccc1 (stereo unspecified) | -38%[59 µM] | 54% | 3% | -11% | 12%
Cn1c(=O)c2c(O)c(Cc3ccccc3)c(=O)[nH]c2n(C)c1=O | 8%[59 µM] | ? | 7% | 2% | 31%
O=C(Cn1c(-c2cccs2)cc2ccccc21)NCCCN1CCN(c2ccc(F)cc2)CC1 | -3%[59 µM] | 9% | 10% | ? | 31%
O=C(c1ccc(CS(=O)c2ccccc2Cl)o1)N1CCN(c2ccccn2)CC1 (stereo unspecified) | 89µM* | 0% | -15% | -4% | 46%
O=C(O)c1ccc(OCc2ccc(C(=O)O)o2)cc1 | ? | -22% | -16% | -17% | 22%
CC(=O)NC1=C(N(C)C2CCS(=O)(=O)C2)C(=O)c2ccccc2C1=O (stereo unspecified) | 7.9µM* | 74% | -24% | -3% | 10%
CC[n+]1c(/C=C2/C=C(C)CC(C)C2)sc2ccccc21 (stereo unspecified) | 7.9µM* | 7% | ? | 32µM* | -4%
O=C(Nc1nc(-c2ccccn2)cs1)c1ccc(Cl)s1 | ? | -1% | 22µM* | 79µM* | 33%
C/C(=N\NS(=O)(=O)c1ccc([N+](=O)[O-])cc1)c1cccs1 | 45µM* | 16% | ? | ? | -5%
O=C(CC1C(=O)NCCN1Cc1ccccc1C(F)(F)F)NC1CCCC1 (stereo unspecified) | 45µM* | -19% | -19% | -9% | 39%
C/C=C1\COC(C(=O)NCCN2CCCC2)(C(F)(F)F)C=C1C=C1CCCCC1 (stereo unspecified) | / | 10% | / | -35% | 5%
COc1ccc(OC)c(N2CC(O)(c3ccccc3)[N+]3=C2SCCC3)c1 (stereo unspecified) | -38% | 18% | / | -7% | 11%
Cc1noc(C(=O)N2CCN(c3ccccc3)CC2)c1Cl | / | 5% | 10% | -7% | 40%
Oc1ccc(Br)cc1CN1CCCCCCC1 | ? | 33% | 50µM* | 6.3µM* | -16%
Cn1c(SCC(=O)Nc2ccccc2)nnc1-c1ccccc1 | 4%[59 µM] | -14% | 1% | -4% | 9%
O=C(CC1N=C2c3ccccc3N=C(SCc3ccc(Cl)cc3)N2C1=O)NCc1ccco1 (stereo unspecified) | 50µM* | 2% | ? | ? | -12%
CC(Oc1cccc(Cl)c1)C(=O)Nc1nc(-c2ccccn2)cs1 (stereo unspecified) | 32µM* | -4% | 56µM* | 50µM* | 51%

From PubChem
